Assays:
Experiment in all cases: DAPPL (digital affinity profiling via proximity ligation, sequencing); 10 mM Tris-HCl pH 7.5, 50 mM NaCl, 1 mM DTT, 4% glycerol, room temperature, 30 min; GST-TFs on glutathione beads, 16-mer random dsDNA library, 0.1% formaldehyde crosslink after washing; high values mean tight binding
[1] = target: T1, FEV (Homo sapiens, UniProt Q99581 1-238); conditions: protein: recombinant; tags: N-terminal GST; dsDNA, one strand shown
T1 sequence: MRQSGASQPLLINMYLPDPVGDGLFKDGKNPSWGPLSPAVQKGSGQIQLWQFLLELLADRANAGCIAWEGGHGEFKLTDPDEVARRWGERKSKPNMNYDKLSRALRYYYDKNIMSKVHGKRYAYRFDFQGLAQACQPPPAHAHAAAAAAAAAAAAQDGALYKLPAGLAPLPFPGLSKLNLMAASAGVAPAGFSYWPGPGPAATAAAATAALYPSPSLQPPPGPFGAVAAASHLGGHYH
Outline: (§1)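 Yeast served to express human transcription factors as GST fusions, which were then captured on glutathione beads and labelled with DNA barcodes. Pooled with a tag-only sample, they were incubated with 200 nmole of a 16-mer random double-stranded DNA library for 30 min at room temperature in Tris/NaCl/DTT/glycerol buffer, washed, crosslinked with 0.1% formaldehyde, ligated by proximity, amplified by PCR and sequenced. Dividing each hexamer's read frequency for a factor by its frequency for the tag-only sample gives the binding signal.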

[2] = target: ETV5 (Homo sapiens, UniProt P41161 1-510); conditions: protein: recombinant; tags: N-terminal GST; dsDNA, one strand shown
Outline: as §1

[3] = target: HSF1 (Homo sapiens, UniProt Q00613 1-529); conditions: protein: recombinant; tags: N-terminal GST; chain copies: 3; dsDNA, one strand shown
Outline: as §1

[4] = target: T2, SPIC (Homo sapiens, UniProt Q8N5J4 1-248); conditions: protein: recombinant; tags: N-terminal GST; dsDNA, one strand shown
T2 sequence: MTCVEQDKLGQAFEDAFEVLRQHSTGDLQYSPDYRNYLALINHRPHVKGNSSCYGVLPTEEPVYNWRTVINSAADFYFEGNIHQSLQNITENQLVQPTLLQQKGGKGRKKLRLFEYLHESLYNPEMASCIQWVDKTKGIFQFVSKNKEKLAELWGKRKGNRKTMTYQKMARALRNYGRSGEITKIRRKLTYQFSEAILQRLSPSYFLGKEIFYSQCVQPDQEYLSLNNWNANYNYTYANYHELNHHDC
Outline: as §1

[5] = target: ELF4 (Homo sapiens, UniProt Q99607 1-663); conditions: protein: recombinant; tags: N-terminal GST; dsDNA, one strand shown
Outline: as §1

[6] = target: T3, ELK4 (Homo sapiens, UniProt P28324-2 1-405); conditions: protein: recombinant; tags: N-terminal GST; dsDNA, one strand shown
T3 sequence: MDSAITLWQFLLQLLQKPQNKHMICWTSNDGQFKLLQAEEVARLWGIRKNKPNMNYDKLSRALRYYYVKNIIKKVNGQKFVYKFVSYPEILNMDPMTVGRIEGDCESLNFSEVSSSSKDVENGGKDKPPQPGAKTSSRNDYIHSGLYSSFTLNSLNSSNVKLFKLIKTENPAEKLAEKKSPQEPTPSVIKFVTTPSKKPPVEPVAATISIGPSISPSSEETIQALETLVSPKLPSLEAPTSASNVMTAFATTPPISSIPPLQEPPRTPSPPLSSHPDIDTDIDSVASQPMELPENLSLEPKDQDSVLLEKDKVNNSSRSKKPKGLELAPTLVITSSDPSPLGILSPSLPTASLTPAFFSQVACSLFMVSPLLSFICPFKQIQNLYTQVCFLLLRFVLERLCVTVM
Outline: as §1

[7] = target: T4, ETV2 (Homo sapiens, UniProt O00321 1-342); conditions: protein: recombinant; tags: N-terminal GST; dsDNA, one strand shown
T4 sequence: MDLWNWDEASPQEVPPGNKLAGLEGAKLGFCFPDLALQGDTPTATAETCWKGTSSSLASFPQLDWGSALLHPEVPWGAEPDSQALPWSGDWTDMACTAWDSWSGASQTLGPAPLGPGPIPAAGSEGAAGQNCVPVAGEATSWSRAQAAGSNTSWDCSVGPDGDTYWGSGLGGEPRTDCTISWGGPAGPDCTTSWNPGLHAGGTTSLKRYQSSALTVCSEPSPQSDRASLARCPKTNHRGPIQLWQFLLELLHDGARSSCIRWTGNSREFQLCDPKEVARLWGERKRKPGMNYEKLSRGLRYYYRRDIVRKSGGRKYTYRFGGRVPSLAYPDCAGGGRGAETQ
Outline: as §1

[8] = target: T5, ELF3 (Homo sapiens, UniProt P78545 1-371); conditions: protein: recombinant; tags: N-terminal GST; dsDNA, one strand shown
T5 sequence: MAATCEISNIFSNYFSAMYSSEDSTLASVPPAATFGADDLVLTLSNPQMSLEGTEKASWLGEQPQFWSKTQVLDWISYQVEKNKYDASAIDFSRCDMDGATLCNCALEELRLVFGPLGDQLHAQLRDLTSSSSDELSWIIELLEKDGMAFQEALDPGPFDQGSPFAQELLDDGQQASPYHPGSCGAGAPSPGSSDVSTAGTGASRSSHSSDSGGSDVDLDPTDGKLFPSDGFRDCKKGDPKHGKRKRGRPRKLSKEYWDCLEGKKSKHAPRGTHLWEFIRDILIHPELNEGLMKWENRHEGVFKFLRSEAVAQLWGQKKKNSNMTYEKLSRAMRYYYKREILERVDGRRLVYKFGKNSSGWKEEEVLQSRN
Outline: as §1

[9] = target: CRX (Homo sapiens, UniProt O43186 1-299); conditions: protein: recombinant; tags: N-terminal GST; dsDNA, one strand shown
Outline: as §1

[10] = target: ETV1 (Homo sapiens, UniProt P50549 1-477); conditions: protein: recombinant; tags: N-terminal GST; dsDNA, one strand shown
Outline: as §1

[11] = target: T6, ERF (Homo sapiens, UniProt P50548 1-548); conditions: protein: recombinant; tags: N-terminal GST; dsDNA, one strand shown
T6 sequence: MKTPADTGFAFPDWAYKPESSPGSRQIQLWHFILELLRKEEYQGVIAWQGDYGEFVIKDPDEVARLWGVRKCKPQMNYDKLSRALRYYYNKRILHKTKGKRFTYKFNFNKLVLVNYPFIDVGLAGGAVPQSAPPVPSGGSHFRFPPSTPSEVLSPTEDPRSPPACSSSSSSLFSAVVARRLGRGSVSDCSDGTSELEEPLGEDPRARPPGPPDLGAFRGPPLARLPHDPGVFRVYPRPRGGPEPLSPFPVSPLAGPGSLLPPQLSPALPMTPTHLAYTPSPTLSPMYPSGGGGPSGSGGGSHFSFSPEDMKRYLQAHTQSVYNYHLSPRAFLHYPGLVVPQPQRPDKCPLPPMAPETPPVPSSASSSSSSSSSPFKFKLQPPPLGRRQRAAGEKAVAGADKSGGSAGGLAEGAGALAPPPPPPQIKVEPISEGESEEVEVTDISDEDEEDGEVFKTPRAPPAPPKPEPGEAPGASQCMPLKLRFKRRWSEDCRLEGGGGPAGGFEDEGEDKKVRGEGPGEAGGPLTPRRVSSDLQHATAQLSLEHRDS
Outline: as §1

[12] = target: T7, ETV3L (Homo sapiens, UniProt Q6ZN32 1-361); conditions: protein: recombinant; tags: N-terminal GST; dsDNA, one strand shown
T7 sequence: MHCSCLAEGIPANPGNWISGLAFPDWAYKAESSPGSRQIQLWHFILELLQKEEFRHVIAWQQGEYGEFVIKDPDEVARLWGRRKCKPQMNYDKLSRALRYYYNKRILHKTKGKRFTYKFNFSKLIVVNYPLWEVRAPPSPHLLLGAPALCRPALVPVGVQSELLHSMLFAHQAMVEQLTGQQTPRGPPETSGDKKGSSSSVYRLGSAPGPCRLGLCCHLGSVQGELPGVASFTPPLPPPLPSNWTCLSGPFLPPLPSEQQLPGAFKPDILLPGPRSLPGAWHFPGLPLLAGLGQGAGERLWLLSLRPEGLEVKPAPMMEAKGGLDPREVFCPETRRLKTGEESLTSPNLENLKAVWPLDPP
Outline: as §1

[13] = target: T8, ETS2 (Homo sapiens, UniProt P15036 1-469); conditions: protein: recombinant; tags: N-terminal GST; dsDNA, one strand shown
T8 sequence: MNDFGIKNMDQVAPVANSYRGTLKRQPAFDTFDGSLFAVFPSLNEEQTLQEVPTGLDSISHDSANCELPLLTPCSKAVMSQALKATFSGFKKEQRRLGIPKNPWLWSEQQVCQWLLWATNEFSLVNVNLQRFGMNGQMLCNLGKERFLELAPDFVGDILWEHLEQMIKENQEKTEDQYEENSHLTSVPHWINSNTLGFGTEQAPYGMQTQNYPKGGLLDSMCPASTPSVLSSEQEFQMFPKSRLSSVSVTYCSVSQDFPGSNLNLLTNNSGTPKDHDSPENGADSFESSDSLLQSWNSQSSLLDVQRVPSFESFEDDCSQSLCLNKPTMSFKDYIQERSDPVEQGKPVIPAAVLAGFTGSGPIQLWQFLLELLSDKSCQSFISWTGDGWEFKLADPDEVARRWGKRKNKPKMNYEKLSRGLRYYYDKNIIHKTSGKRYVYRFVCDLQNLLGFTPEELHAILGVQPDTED
Outline: as §1

[14] = target: T9, SPDEF (Homo sapiens, UniProt O95238 1-335); conditions: protein: recombinant; tags: N-terminal GST; dsDNA, one strand shown
T9 sequence: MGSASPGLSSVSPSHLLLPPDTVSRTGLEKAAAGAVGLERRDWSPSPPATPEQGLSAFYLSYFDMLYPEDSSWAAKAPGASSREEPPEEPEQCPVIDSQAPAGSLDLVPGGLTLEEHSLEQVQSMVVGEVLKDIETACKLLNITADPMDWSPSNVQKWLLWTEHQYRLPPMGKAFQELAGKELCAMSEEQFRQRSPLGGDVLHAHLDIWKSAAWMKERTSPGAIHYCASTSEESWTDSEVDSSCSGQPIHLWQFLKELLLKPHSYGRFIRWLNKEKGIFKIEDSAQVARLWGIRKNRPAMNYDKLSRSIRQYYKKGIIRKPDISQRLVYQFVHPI
Outline: as §1

[15] = target: T10, ELF5 (Homo sapiens, UniProt Q9UKW6-2 1-255); conditions: protein: recombinant; tags: N-terminal GST; dsDNA, one strand shown
T10 sequence: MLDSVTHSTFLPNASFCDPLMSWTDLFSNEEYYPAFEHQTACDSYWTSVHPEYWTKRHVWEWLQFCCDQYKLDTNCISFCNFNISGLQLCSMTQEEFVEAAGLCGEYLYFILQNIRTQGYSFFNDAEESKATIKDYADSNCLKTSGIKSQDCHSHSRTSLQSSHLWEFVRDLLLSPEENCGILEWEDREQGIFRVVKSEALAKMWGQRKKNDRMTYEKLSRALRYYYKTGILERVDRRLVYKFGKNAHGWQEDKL
Outline: as §1

[16] = target: T11, ETV3 (Homo sapiens, UniProt P41162-2 1-143); conditions: protein: recombinant; tags: N-terminal GST; dsDNA, one strand shown
T11 sequence: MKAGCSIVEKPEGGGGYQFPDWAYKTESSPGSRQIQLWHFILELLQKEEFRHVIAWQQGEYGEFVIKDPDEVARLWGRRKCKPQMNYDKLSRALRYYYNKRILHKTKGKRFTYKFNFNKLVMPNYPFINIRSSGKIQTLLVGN
Outline: as §1

[17] = target: ETV6 (Homo sapiens, UniProt P41212 1-452); conditions: protein: recombinant; tags: N-terminal GST; dsDNA, one strand shown
Outline: as §1

Sequence of HSF1 (Q00613 whole entry): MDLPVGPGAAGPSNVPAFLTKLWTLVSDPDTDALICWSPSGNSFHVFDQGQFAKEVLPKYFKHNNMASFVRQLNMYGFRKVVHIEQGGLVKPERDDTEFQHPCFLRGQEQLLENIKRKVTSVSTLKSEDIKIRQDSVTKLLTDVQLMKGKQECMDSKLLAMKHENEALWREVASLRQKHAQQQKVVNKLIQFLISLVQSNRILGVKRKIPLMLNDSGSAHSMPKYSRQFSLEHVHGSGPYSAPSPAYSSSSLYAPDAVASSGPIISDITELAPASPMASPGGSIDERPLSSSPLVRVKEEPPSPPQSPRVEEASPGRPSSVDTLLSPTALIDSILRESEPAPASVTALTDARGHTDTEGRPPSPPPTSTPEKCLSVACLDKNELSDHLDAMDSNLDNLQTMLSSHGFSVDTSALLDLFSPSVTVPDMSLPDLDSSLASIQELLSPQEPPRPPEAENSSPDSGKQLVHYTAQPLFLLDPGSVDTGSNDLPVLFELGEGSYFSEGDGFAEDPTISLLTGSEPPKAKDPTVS
Sequence of CRX (O43186 whole entry): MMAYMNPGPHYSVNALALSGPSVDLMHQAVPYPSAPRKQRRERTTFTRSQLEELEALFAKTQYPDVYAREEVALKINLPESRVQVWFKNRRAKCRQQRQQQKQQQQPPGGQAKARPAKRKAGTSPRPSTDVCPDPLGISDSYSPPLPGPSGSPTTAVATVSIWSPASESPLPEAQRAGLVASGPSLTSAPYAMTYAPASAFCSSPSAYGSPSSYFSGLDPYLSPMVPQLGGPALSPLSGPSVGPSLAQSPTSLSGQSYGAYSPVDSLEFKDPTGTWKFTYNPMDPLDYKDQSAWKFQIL
Sequence of ELF4 (Q99607 whole entry): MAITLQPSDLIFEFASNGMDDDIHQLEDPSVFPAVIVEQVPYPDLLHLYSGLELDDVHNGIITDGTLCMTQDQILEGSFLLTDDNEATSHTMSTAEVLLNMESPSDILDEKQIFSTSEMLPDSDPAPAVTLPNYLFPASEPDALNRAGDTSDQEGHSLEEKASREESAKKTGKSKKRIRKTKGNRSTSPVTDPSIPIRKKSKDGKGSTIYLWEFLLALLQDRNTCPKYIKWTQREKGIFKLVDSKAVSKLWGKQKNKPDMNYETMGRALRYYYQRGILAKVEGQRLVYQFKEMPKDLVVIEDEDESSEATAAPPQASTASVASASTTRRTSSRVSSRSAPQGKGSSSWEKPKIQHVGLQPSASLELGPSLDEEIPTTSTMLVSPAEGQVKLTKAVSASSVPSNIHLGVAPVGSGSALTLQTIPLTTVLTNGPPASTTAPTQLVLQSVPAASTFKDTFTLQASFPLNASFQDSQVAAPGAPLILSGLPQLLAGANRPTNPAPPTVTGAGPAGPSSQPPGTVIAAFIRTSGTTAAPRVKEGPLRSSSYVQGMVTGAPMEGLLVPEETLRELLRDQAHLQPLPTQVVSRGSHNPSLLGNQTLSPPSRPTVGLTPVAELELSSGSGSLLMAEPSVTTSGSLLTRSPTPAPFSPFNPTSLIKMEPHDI
Sequence of ETV5 (P41161 whole entry): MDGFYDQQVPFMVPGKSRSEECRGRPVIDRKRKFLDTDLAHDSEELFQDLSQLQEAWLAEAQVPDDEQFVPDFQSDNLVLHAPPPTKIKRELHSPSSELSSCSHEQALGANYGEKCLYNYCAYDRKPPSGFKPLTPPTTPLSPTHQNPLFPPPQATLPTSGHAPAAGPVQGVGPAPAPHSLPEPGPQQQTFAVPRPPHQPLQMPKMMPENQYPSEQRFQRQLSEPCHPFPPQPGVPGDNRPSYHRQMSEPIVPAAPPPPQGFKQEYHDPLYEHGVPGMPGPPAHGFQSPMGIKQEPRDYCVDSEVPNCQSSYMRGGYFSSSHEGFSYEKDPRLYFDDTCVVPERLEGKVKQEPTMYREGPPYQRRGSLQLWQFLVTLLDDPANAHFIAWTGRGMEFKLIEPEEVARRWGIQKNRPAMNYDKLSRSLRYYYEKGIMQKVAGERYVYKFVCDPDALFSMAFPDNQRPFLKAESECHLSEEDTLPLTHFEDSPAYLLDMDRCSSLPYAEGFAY
Sequence of ETV1 (P50549 whole entry): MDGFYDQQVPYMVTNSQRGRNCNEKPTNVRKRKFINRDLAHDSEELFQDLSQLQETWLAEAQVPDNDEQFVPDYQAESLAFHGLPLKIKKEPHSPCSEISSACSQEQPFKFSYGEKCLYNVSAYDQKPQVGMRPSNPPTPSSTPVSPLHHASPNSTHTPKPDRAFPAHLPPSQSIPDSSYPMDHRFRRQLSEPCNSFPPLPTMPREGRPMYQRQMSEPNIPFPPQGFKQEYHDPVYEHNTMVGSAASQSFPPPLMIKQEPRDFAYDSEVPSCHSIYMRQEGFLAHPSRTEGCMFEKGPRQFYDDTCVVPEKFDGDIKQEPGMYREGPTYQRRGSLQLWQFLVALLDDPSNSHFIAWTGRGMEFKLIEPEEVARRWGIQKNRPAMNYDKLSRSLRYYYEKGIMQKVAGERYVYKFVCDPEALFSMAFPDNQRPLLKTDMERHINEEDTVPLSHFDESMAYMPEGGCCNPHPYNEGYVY
Sequence of ETV6 (P41212 whole entry): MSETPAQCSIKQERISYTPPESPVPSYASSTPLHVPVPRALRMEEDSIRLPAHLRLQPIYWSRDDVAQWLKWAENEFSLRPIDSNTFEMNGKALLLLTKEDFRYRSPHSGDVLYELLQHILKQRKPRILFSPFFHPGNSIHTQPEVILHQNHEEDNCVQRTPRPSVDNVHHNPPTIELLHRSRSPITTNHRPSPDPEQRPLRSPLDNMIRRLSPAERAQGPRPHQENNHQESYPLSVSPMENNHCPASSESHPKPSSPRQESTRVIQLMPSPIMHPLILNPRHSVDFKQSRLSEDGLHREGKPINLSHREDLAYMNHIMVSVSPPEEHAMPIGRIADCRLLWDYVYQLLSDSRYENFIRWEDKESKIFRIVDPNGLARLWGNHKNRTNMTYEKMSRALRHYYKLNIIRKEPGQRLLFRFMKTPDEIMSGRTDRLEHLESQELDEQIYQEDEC

CGCCTA
binding signal [1]: 1.11 fold enrichment (6-mer frequency, TF over GST control) | binding signal [2]: 1.18 fold enrichment (6-mer frequency, TF over GST control) | binding signal [3]: 1.15 fold enrichment (6-mer frequency, TF over GST control) | binding signal [4]: 1.36 fold enrichment (6-mer frequency, TF over GST control) | binding signal [5]: 1.12 fold enrichment (6-mer frequency, TF over GST control) | binding signal [6]: 1.28 fold enrichment (6-mer frequency, TF over GST control) | binding signal [7]: 1.13 fold enrichment (6-mer frequency, TF over GST control) | binding signal [8]: 1.06 fold enrichment (6-mer frequency, TF over GST control) | binding signal [9]: 1.18 fold enrichment (6-mer frequency, TF over GST control) | binding signal [10]: 1.12 fold enrichment (6-mer frequency, TF over GST control) | binding signal [11]: 1.15 fold enrichment (6-mer frequency, TF over GST control) | binding signal [12]: 1.25 fold enrichment (6-mer frequency, TF over GST control) | binding signal [13]: 1.19 fold enrichment (6-mer frequency, TF over GST control) | binding signal [14]: 1.15 fold enrichment (6-mer frequency, TF over GST control) | binding signal [15]: 1.18 fold enrichment (6-mer frequency, TF over GST control) | binding signal [16]: 1.2 fold enrichment (6-mer frequency, TF over GST control) | binding signal [17]: 1.14 fold enrichment (6-mer frequency, TF over GST control)

From publication PMC7862700, “An all-to-all approach to the identification of sequence-specific readers for epigenetic DNA modifications on cytosine”
